Shiga toxin inh: blocks Shiga toxin action in Vero cells. Vero cells, Shiga toxin protein synthesis inhibition reporter. inhibition, % at 38.7 µM. 9.2% of 290,000 active; in the data active means inhibition mostly above about 28%, no sharp cut-off; inactive means mostly below about 43%; further: 0% is about no effect
Pf growth 48h: inhibits P. falciparum growth in the first generation, 48 h; Potency, µM (highest dose often 28.7 µM), for the others: top-dose activity change, negative = inhibition, most hits filed as inhibitors; AID 504832; P. falciparum luciferase growth in erythrocytes, 48 h; 5.9% of 310,000 active; further: potency means the concentration at half of the fitted maximal effect; on the % scale 0 is the no-effect control and ±100 the full control effect
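First compound was added to culture medium, then infected red cells at 0.1% parasitemia and 2% hematocrit (final). After incubation at 37 C under 5% CO2, luciferase detection reagent was dispensed and light output recorded.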
AMA1 RON2 block: AMA1-RON2 (P. falciparum) interaction inhibition; AlphaScreen AMA1-biotinylated RON2 peptide binding; Potency, µM (top dose mostly 58.2 µM), for the others: top-dose activity change, negative = inhibition, most hits filed as inhibitors; 0.2% of 360,000 active; AID 720542;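 further: potency means the concentration at half of the fitted maximal effect; 0% = vehicle wells and -100% = peptide control; nearly all actives have a fitted effect of over 45% in size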
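AMA1 (3D7) with his tag at 25 nM final met compounds first, then biotinylated RON2 peptide at 25 nM; detection used donor plus acceptor beads, 10 µg/mL apiece, read by AlphaScreen after 30 min at room temperature.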
Cycloheximide cs: counter-screen for Shiga toxin inhibitors: cycloheximide protein synthesis inhibition | cell reporter, cycloheximide protein synthesis inhibition counterscreen | max response, % | 12% of 300,000 active | AID 2314; in the data active means max response mostly above about 13%, no sharp cut-off; inactive means mostly below about 14%; further: read at 38.3 µM for the half of the compounds with a filed dose; 0% is about no effect
HCV inh: blocks hepatitis C virus; Huh7.5.1 HCVcc-Cre infection, luciferase reporter, 44 h; Potency, µM (highest dose often 41.8 µM), for inactives: at the highest dose activity change, negative = inhibition, usual class: inhibitors; 3.4% of 340,000 active; further: potency means the concentration at half of the fitted maximal effect; on the % scale 0 is the no-effect control and ±100 the full control effect
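After 44 h co-culture of compound, cells and HCVcc-Cre (~0.5 moi), substrate is added for 15 min at room temperature and luciferase measured over 15 sec. Cells were seeded at 1,000/well and pre-cultured 4 h.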
Pf growth 96h: P. falciparum growth inhibition at 96 hour, primary screen for plastid delayed-death inhibitors | P. falciparum luciferase reporter growth, 96 h | Potency, µM (doses to about 28.7 µM), for the others: top-dose activity change, negative = inhibition, most hits filed as inhibitors | 6.9% of 320,000 active | AID 504834; further: potency means the concentration at half of the fitted maximal effect; on the % scale 0 is the no-effect control and ±100 the full control effect
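Luminescence readout: decreased luciferase signal marks inhibited growth of reporter-expressing P. falciparum in infected red cells (2% hematocrit, 0.05% parasitemia final), exposed to compound two generations (96 h, 37 C, 5% CO2).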
An asterisk follows results filed as active; ? = inconclusive; / = no result shown. Most compounds without a hit are left out; they make up all but 21% or so of the library. Unless noted, the call rests on the fitted dose curve; in most records, active means well fitted curve in the direction sought with a large enough effect; inconclusive means small, poorly fitted or top-dose-only effect, or another doubt; inactive means no such curve, though single readings can be large; an effect the other way counts as inactive or inconclusive.

SMILES | Shiga toxin inh | Pf growth 48h | AMA1 RON2 block | Cycloheximide cs | HCV inh | Pf growth 96h
Cn1nnnc1SCc1nc2ccccc2[nH]1 | 62 | 29% | -3% | 34* | 17% | 128%
CCN(CC)c1ccc(/C=N/n2c(C)nc3ccccc3c2=O)cc1 | 21 | / | -13% | 10 | ? | -25%
Oc1cc(O)cc(/C=C/c2ccc(O)c(O)c2)c1 | -6 | -3% | 7.1µM* | -7 | 0.56µM* | 1%
CCNC(=S)NNC(=O)c1csc2c1CCC(C)C2 (configuration not stated) | -10 | 58% | 100% | 6 | -14% | 2%
COc1cc(C(=O)NN=Cc2ccc(N(C)C)cc2)cc(OC)c1OC | / | / | 10% | / | / | /
O=C(c1cccs1)[C@@H]1[C@@H]2C(=O)N(Cc3ccc4c(c3)OCO4)C(=O)[C@@H]2C2c3ccccc3C=CN21 (some centres not stated) | -30 | ? | / | -3 | / | 10µM*
CCC(=O)Nc1c2c(nn1-c1ccc(OC)cc1)CS(=O)C2 (configuration not stated) | -7 | / | 0% | -5 | 7% | ?
O=C(C1CCCN(S(=O)(=O)c2ccccc2)C1)N1CCN(c2ccccc2)CC1 (configuration not stated) | -13 | ? | -15% | -3 | ? | 19%
COc1cccc(CCN2CCC(CNS(=O)(=O)c3cc(-c4cc(C)no4)ccc3OC)CC2)c1 | -1 | 4.1µM* | -11% | 2 | 7.9µM* | 10µM*
N#Cc1ccccc1NS(=O)(=O)c1cc2c3c(c1)CCC(=O)N3CCC2 | / | ? | 1% | / | 7% | -3%
COc1ccccc1NS(=O)(=O)c1cc(NC(=O)c2cc(F)c(F)c(F)c2F)ccc1N1CCOCC1 | / | / | -10% | / | ? | /
COc1cc(C(CCN2CCCC2)c2c(OC)cc(OC)c3ccc(=O)oc23)cc(OC)c1OC (configuration not stated) | 0 | ? | 8% | -4 | 2µM* | 10µM*
CCOC(=O)c1cnc(SCC(=O)OC)nc1N | 72 | 0% | 2% | 34* | 16% | ?
Cc1ccc(C(=O)OCC(=O)NC2CC2)cc1S(=O)(=O)N1CCOCC1 | / | ? | 18% | / | 19% | ?
C[C@@H](C(=O)NC1CCCC1)N1C(=O)N2CCc3c([nH]c4ccccc34)[C@@]2(C)C1=O | -1 | 4% | -4% | 2 | 10µM* | 54%
CCc1nc(SCC(=O)c2ccc3c(c2)OCCO3)c2ccccc2n1 | 14 | ? | 43% | 1 | 8.9µM* | 10µM*
O=C(COc1ccc(-c2nnco2)cc1)Nc1ccc(C(F)(F)F)cc1 | / | ? | -2% | / | ? | -18%
C[C@H](NC(=O)OC(C)(C)C)C(=O)N/N=C/c1cccc2nccnc12 | -14 | -1% | 92% | -3 | 8% | 10%
COC(=O)CCCC(=O)N1CCC(n2nccc2NC(=O)CCOc2ccccc2)CC1 | 34 | 24% | 21% | 21* | 19% | ?
CCOc1ccc(N(CC(=O)N2CCN(c3ccccc3F)CC2)S(=O)(=O)c2c(C)noc2C)cc1 | -6 | ? | 4% | 2 | 13% | -5%
[O-]c1c[n+](-c2ccc(-[n+]3cc([O-])on3)cc2)no1 | 40 | 6% | 2% | 21* | 3% | -1%
COc1cc(/C=N/Nc2nc3c(c(=O)n(C)c(=O)n3C)n2Cc2ccccc2)ccc1OC(=O)c1ccco1 | -4 | 10µM* | 13% | -7 | ? | 9.3µM*
CCC(C)NC(=O)CNC(=S)N(Cc1ccccc1)Cc1cccnc1 (configuration not stated) | -9 | -4% | 2% | -4 | 10% | 0%
CCCn1c(O)c(/C=C2\C=NN=C2c2ccccc2)sc1=S | -2 | 31% | -17% | -7 | 10µM* | ?
O=C1CSC(c2ccc([N+](=O)[O-])cc2)N1C1CCCCC1 (configuration not stated) | -8 | -8% | -2% | -6 | 8% | 0.47µM*
CN1C(=O)N(CC(=O)Nc2ccc3c(c2)OCO3)C(=O)C12CCCCC2 | / | / | -4% | / | / | /
COc1ccc(/C(N)=N/OC(=O)/C=C/c2ccccc2)cc1 | 30 | ? | 7% | 19 | 6% | -28%
Cc1ccc2nc(C3CCCN(C(=S)Nc4cccc(C)c4C)C3)[nH]c2c1 (configuration not stated) | 19 | -24% | 19% | 2 | 1.8µM* | 17%

Bioassay records as filed in PubChem.
